# Assay results reported in PubChem BioAssay (NCATS).
# Results filed as inconclusive are left out. Entries that show only a call come without a potency. Calls of active or inactive are those of the source. Unless noted, calls follow the shape of the dose curve; as a rule, active = well fitted curve in the direction sought with a large enough effect; inconclusive = small, poorly fitted or top-dose-only effect, or another doubt; inactive = no such curve, though single readings can be large; an effect the other way counts as inactive or inconclusive.
# Tests used:
# [1] = target: ATP-dependent 6-phosphofructokinase (Trypanosoma brucei brucei) (UniProt O15648); experiment: qHTS Assay to Find Inhibitors of T. brucei phosphofructokinase: hit validation (AID 492961); also: potency is read from the fitted curve at half-maximal effect
# ATP-dependent 6-phosphofructokinase (Trypanosoma brucei brucei), sequence (O15648 whole entry, looked up): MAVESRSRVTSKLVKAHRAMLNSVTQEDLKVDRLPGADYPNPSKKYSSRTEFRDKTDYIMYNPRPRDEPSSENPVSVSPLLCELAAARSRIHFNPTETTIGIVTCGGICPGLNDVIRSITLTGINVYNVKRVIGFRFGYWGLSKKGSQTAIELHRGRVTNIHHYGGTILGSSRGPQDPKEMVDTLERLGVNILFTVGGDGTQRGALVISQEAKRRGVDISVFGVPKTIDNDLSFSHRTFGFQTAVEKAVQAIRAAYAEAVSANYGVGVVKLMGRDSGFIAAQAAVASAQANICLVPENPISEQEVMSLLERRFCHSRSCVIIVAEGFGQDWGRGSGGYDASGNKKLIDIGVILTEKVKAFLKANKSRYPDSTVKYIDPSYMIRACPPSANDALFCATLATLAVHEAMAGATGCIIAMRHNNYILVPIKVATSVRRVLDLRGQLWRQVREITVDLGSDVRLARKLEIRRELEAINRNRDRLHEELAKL
# Summary of the method: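 In this biochemical qHTS validation, titrated compounds were tested against 1.25 nM PFK with 0.1 mM ATP and 0.5 mM F6P. Percent activity came from controls lacking or containing enzyme.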
# [2] = target: Beta-2 adrenergic receptor (Homo sapiens) (UniProt P07550); experiment: qHTS validation assay of beta-arrestin-biased ligands of beta2-adrenergic receptor (AID 485366)
# Beta-2 adrenergic receptor (Homo sapiens), sequence (P07550 whole entry, looked up): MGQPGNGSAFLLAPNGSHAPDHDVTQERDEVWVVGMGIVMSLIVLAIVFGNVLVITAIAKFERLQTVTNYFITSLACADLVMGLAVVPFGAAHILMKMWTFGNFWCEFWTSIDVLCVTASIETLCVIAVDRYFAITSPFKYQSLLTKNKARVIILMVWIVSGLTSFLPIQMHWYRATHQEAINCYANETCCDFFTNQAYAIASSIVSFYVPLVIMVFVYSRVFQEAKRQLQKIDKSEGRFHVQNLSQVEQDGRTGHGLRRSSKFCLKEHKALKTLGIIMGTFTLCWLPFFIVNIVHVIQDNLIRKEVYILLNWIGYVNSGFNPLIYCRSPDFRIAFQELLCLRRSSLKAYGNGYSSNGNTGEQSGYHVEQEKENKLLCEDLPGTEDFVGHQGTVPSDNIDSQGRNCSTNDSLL
# Summary of the method: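 Tango cells expressing recombinant beta2-AR and beta-arrestin with tTA-driven luciferase, in DMEM with 1% FBS. Compounds were titrated up to 46 microM for 18 hr at 37 degrees C. Luminescence was read 15 min after substrate; curves were fitted and class-assigned.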
# [3] = target: ATP-dependent 6-phosphofructokinase (Trypanosoma brucei brucei) (UniProt O15648); experiment: qHTS Validation Assay to Find Inhibitors of T. brucei phosphofructokinase (AID 485368)
# Summary of the method: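 Activity was read as ADP production by luminescence (ADP-Glo) after 45 min at room temperature. The enzyme was 1.25nM PFK in 0.1M TEA pH 8.0 with 0.5 mM F6P, 0.1mM ATP and 5 mM MgCl2. Compounds were titrated up to 57 uM and % activity normalized to no-enzyme and full-enzyme controls.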
# [4] = target: Thioredoxin reductase 1, cytoplasmic (Rattus norvegicus) (UniProt O89049); experiment: qHTS Assay for Substrates of Mammalian Selenoprotein Thioredoxin Reductase 1 (TrxR1) (AID 488772);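 also: NADPH fluorescence in the first read after selenite addition and not the 8 min delta; series mostly up to about 57 µM; a drop in NADPH fluorescence below the no-compound background marks a TrxR1 substrate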
# Thioredoxin reductase 1, cytoplasmic (Rattus norvegicus), sequence (O89049 whole entry, looked up): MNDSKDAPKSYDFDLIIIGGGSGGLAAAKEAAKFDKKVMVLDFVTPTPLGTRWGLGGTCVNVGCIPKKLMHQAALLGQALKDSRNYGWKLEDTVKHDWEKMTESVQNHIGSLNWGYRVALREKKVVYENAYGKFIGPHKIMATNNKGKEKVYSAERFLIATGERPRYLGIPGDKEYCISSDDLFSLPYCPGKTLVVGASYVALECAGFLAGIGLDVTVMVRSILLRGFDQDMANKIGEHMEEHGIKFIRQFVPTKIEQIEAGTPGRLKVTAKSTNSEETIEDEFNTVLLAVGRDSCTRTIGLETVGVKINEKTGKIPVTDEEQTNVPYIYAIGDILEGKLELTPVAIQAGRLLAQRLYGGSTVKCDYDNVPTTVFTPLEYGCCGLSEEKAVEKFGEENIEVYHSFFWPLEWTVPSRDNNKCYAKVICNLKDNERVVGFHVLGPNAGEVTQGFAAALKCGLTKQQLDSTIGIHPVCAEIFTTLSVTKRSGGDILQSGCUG
# Summary of the method: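 Quantitative HTS in Tris-HCl buffer at pH 7.5 with EDTA and Tween-20, using rat TrxR1, 400 uM NADPH and 400 uM selenite (final). A fall in initial NADPH fluorescence relative to background marked substrate behaviour.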
# [5] = target: Flap endonuclease 1 (Homo sapiens) (UniProt P39748); experiment: qHTS Validation Assay for the Inhibitors of Human Flap endonuclease 1 (FEN1) (AID 488816)
# Flap endonuclease 1 (Homo sapiens), sequence (P39748 whole entry, looked up): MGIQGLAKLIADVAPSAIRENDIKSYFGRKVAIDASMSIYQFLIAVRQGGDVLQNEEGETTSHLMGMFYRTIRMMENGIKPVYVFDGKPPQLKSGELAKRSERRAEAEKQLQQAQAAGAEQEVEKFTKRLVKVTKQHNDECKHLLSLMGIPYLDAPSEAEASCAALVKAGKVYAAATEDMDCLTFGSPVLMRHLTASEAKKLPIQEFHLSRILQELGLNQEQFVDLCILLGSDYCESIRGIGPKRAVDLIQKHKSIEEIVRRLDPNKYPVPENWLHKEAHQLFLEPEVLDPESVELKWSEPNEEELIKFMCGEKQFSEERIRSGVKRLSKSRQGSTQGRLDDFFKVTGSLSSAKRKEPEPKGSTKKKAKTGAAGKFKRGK
# Summary of the method: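 Readings taken at 0 and 15 min after starting the reaction with 50 nM (final) substrate supplied the signal. Compounds had first sat with 10 nM FEN1 reagent for 15 min at room temperature. Values come from Hill-equation concentration-response fits.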
# [6] = target: M-phase phosphoprotein 8 (Homo sapiens) (UniProt Q99549); experiment: qHTS Validation Assay for Inhibitors for MPP8 Chromodomain Interactions with Methylated Histone Tails (AID 488949); also: nearly all actives have a fitted effect of over 55% in size; also: potency is read from the fitted curve at half-maximal effect
# M-phase phosphoprotein 8 (Homo sapiens), sequence (Q99549 whole entry, looked up): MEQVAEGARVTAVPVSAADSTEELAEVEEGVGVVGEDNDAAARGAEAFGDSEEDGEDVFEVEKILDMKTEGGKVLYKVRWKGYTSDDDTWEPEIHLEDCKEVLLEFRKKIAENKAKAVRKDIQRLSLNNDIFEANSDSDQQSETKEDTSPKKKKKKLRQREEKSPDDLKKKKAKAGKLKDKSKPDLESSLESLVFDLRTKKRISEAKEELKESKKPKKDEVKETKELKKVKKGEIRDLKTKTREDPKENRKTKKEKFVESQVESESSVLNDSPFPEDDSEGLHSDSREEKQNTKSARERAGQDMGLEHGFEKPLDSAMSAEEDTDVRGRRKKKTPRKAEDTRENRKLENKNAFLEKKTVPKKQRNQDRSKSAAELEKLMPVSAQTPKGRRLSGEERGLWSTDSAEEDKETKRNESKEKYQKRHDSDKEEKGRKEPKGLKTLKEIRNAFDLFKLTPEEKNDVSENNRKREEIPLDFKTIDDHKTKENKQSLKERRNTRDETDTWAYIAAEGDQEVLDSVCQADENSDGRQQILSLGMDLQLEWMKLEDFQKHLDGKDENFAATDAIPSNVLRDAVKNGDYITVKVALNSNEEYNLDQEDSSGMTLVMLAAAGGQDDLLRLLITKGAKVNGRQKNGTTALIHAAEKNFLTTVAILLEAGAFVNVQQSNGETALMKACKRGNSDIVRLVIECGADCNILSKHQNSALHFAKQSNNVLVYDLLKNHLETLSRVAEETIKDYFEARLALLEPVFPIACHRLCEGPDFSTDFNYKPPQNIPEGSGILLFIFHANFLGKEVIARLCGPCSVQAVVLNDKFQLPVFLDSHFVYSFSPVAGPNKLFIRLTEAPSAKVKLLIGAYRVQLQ
# Summary of the method: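 Chemiluminescent proximity assay: histidine-tag capture via nickel acceptor beads, biotin peptide via streptavidin donor beads. Protein and peptide each at 50 nM, pH 7.4, with 30 min incubations at room temperature for complex formation, compound exposure and bead binding.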
# [7] = target: Methanococcus maripaludis chaperonin (MmCpn) (UniProt Q6LX38); experiment: High-Throughput Screening for Modulators of Cytosolic Chaperonin Activity: MmCpn Primary Screen (AID 488978)
# Methanococcus maripaludis chaperonin (MmCpn), sequence (Q6LX38 1-543): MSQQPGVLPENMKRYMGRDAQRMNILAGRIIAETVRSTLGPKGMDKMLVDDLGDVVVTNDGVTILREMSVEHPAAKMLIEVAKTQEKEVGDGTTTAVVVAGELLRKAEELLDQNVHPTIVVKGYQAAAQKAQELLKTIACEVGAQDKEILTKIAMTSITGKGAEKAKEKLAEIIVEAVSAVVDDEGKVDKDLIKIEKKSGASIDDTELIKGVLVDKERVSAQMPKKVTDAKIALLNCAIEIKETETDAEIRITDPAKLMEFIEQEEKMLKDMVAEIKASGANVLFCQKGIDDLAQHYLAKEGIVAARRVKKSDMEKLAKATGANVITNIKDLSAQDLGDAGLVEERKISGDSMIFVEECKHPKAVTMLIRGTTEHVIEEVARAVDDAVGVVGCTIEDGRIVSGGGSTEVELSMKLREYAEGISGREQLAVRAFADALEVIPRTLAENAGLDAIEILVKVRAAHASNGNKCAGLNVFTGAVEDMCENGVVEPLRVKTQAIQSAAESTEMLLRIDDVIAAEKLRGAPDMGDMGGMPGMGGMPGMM
# Summary of the method: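 HTRF readout (320 nm excitation, 590/665 nm emission) of ADP generated by 50 nM MmCpn hydrolysing 30 uM ATP during 10 min at 37C; compound preincubated 5 min RT.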
# [8] = Validation screen for small molecules that induce genotoxicity in human embryonic kidney (HEK293T) cells expressing luciferase-tagged ELG1 (AID 493106)
# Summary of the method: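 HEK293T cells expressing luciferase-tagged ELG1, 2,000 cells/well, exposed to compound 16 hr at 37 °C, 5% CO2. Luciferase read after ONE-Glo, 30 min at room temperature; increased signal indicates genetic stress.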
# [9] = target: Thyrotropin-releasing hormone receptor (Homo sapiens) (UniProt P34981); experiment: qHTS for Small Molecule Agonists and Allosteric Enhancers of Human TRH Receptor: Validation Screen for Agonists (AID 493127;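 active = calcium activation more than 3 SD above the typical response in the agonist read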); settings: TRH receptor agonist cell assay; at 2 µM; stronger effect = higher value
# Thyrotropin-releasing hormone receptor (Homo sapiens), sequence (P34981 whole entry, looked up): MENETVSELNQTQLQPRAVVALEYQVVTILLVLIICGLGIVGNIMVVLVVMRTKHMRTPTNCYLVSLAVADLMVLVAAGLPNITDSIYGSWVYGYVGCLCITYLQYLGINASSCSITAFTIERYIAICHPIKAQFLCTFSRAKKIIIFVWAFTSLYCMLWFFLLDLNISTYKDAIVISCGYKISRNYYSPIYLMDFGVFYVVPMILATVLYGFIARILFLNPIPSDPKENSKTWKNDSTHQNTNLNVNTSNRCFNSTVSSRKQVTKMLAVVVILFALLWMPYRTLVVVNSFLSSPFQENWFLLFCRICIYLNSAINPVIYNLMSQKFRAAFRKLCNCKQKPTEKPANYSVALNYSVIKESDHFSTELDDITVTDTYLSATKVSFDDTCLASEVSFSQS
# Summary of the method: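 TRHR cells loaded with fluo-8 calcium dye; FDSS kinetic fluorescence (Ex 480/Em 530) read at 1 s/cycle after 23 nL compound addition. Agonist-mode calcium response recorded before the 10 nM TRH (EC20) addition.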
# [10] = Nrf2 qHTS screen for inhibitors: Validation (AID 493153; active = well fitted inhibition curve with a large enough effect in the main read-out, with a control signal flat, not every such curve was filed as active; also: potency is read from the fitted curve at half-maximal effect); settings: Potency: luciferase luminescence; viability change: measured here: cytotoxicity max response
# Summary of the method: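 A549 cells carrying ARE-firefly luciferase reporter, 5000 cells/well in 5% FBS OPTI-MEM, treated with compound over a concentration series for 18-24 h at 37 C. Luciferase luminescence gave Nrf2 activity; CellTiter-Fluor fluorescence gave viability.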
# [11] = qHTS for Inhibitors of Cell Surface uPA Generation: Validation Assay (AID 493164)
# Summary of the method: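 RAW 264.7 cells (4000/well) were plated overnight, then exposed for 18 h at 37 C, 5% CO2 to compounds in a 7-point 1:5 titration (2.45 nM–38.3 uM final). Intracellular ATP was read by ATP-Lite luminescence.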
# [12] = target: Chromobox protein homolog 1 (Homo sapiens) (UniProt P83916); experiment: qHTS Validation Assay for Inhibitors of HP1-beta Chromodomain Interactions with Methylated Histone Tails (AID 488953); also: nearly all actives have a fitted effect of over 50% in size; also: potency is read from the fitted curve at half-maximal effect
# Chromobox protein homolog 1 (Homo sapiens), sequence (P83916 whole entry, looked up): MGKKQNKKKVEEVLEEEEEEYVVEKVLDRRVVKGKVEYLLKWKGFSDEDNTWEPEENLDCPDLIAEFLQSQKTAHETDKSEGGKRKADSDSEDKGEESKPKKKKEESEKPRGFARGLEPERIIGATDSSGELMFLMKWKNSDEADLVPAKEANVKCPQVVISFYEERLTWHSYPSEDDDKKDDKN
# Summary of the method: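 HP1-beta (50 nM) preformed 30 min with biotinylated H3(1-18)K9me3 peptide (50 nM) in PBS pH 7.4, 0.01% Tween-20. Compounds added for 30 min at room temperature. Complex disruption read by AlphaScreen with streptavidin donor/nickel chelate acceptor beads (10 ug/mL each).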
# [13] = target: D(1A) dopamine receptor (Homo sapiens) (UniProt P21728); experiment: HTS Assay for Allosteric Agonists of the Human D1 Dopamine Receptor: Primary Screen for Agonists (AID 488981)
# D(1A) dopamine receptor (Homo sapiens), sequence (P21728 whole entry, looked up): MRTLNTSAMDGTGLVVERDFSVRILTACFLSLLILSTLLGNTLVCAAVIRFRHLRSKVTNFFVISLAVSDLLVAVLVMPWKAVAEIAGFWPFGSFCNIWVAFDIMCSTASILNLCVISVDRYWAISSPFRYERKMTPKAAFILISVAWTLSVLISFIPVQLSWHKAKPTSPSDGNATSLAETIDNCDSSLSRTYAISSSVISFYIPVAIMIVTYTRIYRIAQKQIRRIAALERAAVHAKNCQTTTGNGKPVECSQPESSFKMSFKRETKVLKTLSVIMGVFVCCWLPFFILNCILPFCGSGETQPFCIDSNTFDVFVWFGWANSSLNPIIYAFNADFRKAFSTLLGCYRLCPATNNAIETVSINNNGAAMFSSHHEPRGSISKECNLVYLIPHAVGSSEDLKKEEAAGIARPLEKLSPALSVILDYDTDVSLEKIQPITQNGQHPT
# Summary of the method: (§1)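 Calcium flux in an inducible, force-coupled HEK293 Trex D1 line (overnight at 30 C): agonist mode is the 180 s kinetic read after compound; potentiator mode is the following 180 s read after dopamine at EC20.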
# [14] = target: D(1A) dopamine receptor (Homo sapiens) (UniProt P21728); experiment: HTS Assay for Allosteric Agonists of the Human D1 Dopamine Receptor: Primary Screen for Potentiators (AID 488982)
# Summary of the method: as §1
# [15] = target: D(1A) dopamine receptor (Homo sapiens) (UniProt P21728); experiment: HTS Assay for Allosteric Agonists of the Human D1 Dopamine Receptor: Primary Screen for Antagonists (AID 488983);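 also: calcium flux response to an EC80 dopamine challenge measured with no-wash dye; nearly all actives have a fitted effect of over 65% in size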; also: potency is read from the fitted curve at half-maximal effect
# Summary of the method: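 Tetracycline-induced HEK293 T-REx D1 line, force-coupled to calcium flux, read with no-wash calcium dye. Compound added after 10 s baseline, read 180 s for agonism, then EC80 dopamine added and read a further 180 s.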
# [16] = target: ATPase family AAA domain-containing protein 5 (Homo sapiens) (UniProt Q96QE3); experiment: Validation screen for small molecules that inhibit ELG1-dependent DNA repair in human embryonic kidney (HEK293T) cells expressing luciferase-tagged ELG1 (AID 493107);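 also: cells co-treated with the DNA-damaging agent 5-fluorouridine alongside compound; series mostly up to about 46 µM; inhibitors lower the ELG1-luciferase luminescence signal; nearly all actives have a fitted effect of over 70% in size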
# Summary of the method: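 HEK293T cells expressing luciferase-tagged ELG1, 2,000 per well, treated with 5-fluorouridine plus compound for 16 h at 37 C. ONE-Glo luminescence after 30 min at room temperature reports ELG1 reporter level.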
# [17] = target: Tyrosyl-DNA phosphodiesterase 1 (Homo sapiens) (UniProt Q9NUW8); experiment: Confirmation Assay for Inhibitors of Tyrosyl-DNA Phosphodiesterase (TDP1) (AID 489007); settings: recombinant human TDP1 enzymatic activity, dose-response; also: potency is read from the fitted curve at half-maximal effect; nearly all actives have a fitted effect of over 40% in size
# Tyrosyl-DNA phosphodiesterase 1 (Homo sapiens), sequence (Q9NUW8 whole entry, looked up): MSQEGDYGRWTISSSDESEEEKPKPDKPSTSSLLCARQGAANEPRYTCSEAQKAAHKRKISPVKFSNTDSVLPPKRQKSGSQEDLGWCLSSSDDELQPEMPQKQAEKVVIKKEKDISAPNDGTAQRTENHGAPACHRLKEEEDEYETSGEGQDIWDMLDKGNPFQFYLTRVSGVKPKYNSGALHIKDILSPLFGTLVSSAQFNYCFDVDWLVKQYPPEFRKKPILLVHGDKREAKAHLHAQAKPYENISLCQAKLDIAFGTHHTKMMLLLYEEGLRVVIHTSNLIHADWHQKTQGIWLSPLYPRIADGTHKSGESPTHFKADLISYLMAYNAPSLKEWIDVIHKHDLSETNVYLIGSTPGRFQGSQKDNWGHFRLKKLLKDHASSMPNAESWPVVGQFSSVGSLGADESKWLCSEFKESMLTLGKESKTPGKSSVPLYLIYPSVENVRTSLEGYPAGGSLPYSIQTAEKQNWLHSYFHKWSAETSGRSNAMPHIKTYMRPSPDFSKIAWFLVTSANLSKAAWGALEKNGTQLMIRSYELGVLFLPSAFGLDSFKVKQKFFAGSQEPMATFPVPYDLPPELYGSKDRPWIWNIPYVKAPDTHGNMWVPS
# Summary of the method: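 Recombinant human Tdp1 (1 nM final), expressed in E. coli, preincubated 15 min with compound. Then 15 nM 5'-biotin/3'-phosphotyrosine-FITC DNA substrate added for 5 min at room temperature. AlphaScreen beads (10 ug/ml) added for 10 min; cleavage gives signal loss.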
# [18] = Quantitative high throughput screen for delayed death inhibitors of the malarial parasite plastid, 96 hour incubation (AID 488745); also: series mostly up to about 29 µM; nearly all actives have a fitted effect of over 70% in size
# Summary of the method: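 Luciferase-expressing P. falciparum in erythrocytes (2% hematocrit, 0.1% parasitemia) incubated with compound for 96 h at 37 C, 5% CO2, in RPMI 1640 with 0.5% Albumax. Growth inhibition read as decreased luminescence.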
# [19] = target: Transient receptor potential cation channel subfamily V member 1 (Homo sapiens) (UniProt Q8NER1); experiment: HTS Assay for Compounds that Act as Enhancers of the Vanilloid Receptor 1 (AID 488979)
# Summary of the method: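 Calcium influx kinetics via Fluo-8 (480/520 nm) in TRPV1-expressing cells, 2000/well cultured overnight at 35.5C. Compound-alone read 3 min (agonist phase), followed by EC20 capsaicin challenge for 2 min (enhancer phase).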
structure (smiles),measurement,setting,value
NC(=O)NC(=O)Cc1ccccc1,Potency,[1],inactive
C[C@H](N)[C@H](O)c1cccc(O)c1,Potency,[1],inactive
[Cl][In]([Cl])[Cl],Potency,[1],inactive
CN(C)CCCN1c2ccccc2Sc2ccc(Cl)cc21,outcome,[2],inactive
same,Potency,[3],inactive
same,outcome,[4],inactive
same,Potency,[5],inactive
same,Potency,[6],35.5 µM (active)
same,Potency,[7],inactive
same,Potency,[8],inactive
same,activation,[9],11.5% (inactive)
same,Potency,[10],inactive
same,viability change,[10],4.06%
same,outcome,[11],inactive
CC(O)CN(CCN(CC(C)O)CC(C)O)CC(C)O (stereo not given),Potency,[1],inactive
C[C@]12C[C@H](O)[C@H]3[C@@H](CCC4=CC(=O)CC[C@@]43C)[C@@H]1CC[C@@H]2C(=O)CO,outcome,[2],inactive
same,Potency,[3],inactive
same,outcome,[4],inactive
same,Potency,[5],inactive
same,Potency,[6],inactive
same,Potency,[12],inactive
same,Potency,[7],inactive
same,Potency,[13],inactive
same,outcome,[14],inactive
same,Potency,[15],inactive
same,Potency,[1],inactive
same,Potency,[8],inactive
same,outcome,[16],inactive
same,Potency,[10],6.51 µM (active)
same,viability change,[10],-3.09%
same,outcome,[11],inactive
Cc1c(O)cccc1C(=O)N[C@@H](CSc1ccccc1)[C@H](O)CN1C[C@H]2CCCC[C@H]2C[C@H]1C(=O)NC(C)(C)C,Potency,[1],inactive
CN1CCC[C@@H]1Cc1c[nH]c2ccc(CCS(=O)(=O)c3ccccc3)cc12,Potency,[1],inactive
O=Cc1ccccc1C=O,Potency,[17],14.1 µM (active)
same,Potency,[1],inactive
COc1cc(C)c(Cc2cnc(N)nc2N)cc1OC,Potency,[1],inactive
CNCC(O)c1ccc(O)c(O)c1 (stereo not given),Potency,[3],inactive
same,Potency,[18],inactive
same,outcome,[4],inactive
same,Potency,[6],inactive
same,Potency,[12],inactive
same,Potency,[7],inactive
same,outcome,[19],inactive
same,outcome,[14],inactive
same,Potency,[8],inactive
same,outcome,[16],inactive
same,activation,[9],0.938% (inactive)
same,Potency,[10],inactive
same,viability change,[10],1.42%
same,outcome,[11],inactive
Cc1cccc(C)c1NC(=O)CN(CC(=O)O)CC(=O)O,Potency,[1],inactive
CSc1ccc2c(c1)C(N1CCN(C)CC1)Cc1ccccc1S2 (stereo not given),outcome,[2],inactive
same,Potency,[3],inactive
same,outcome,[4],inactive
same,Potency,[5],inactive
same,Potency,[6],44.7 µM (active)
same,Potency,[12],39.8 µM (active)
same,Potency,[7],inactive
same,Potency,[13],inactive
same,outcome,[14],inactive
same,Potency,[15],0.316 µM (active)
same,Potency,[1],inactive
same,Potency,[8],inactive
same,activation,[9],5.38% (inactive)
same,Potency,[10],inactive
same,viability change,[10],-13.4%
same,outcome,[11],inactive
Cc1cc2c(cc1S(N)(=O)=O)S(=O)(=O)CCC2,Potency,[1],inactive
CCCCCCCCCCCCCCCCCCOCC(O)CO (stereo not given),Potency,[1],inactive
CC(=O)Nc1ccc(/C=N/NC(N)=S)cc1,Potency,[1],inactive
[O-][n+]1cccc(CO)c1,Potency,[1],inactive
O=C1OC(OC(=O)c2cccnc2Nc2cccc(C(F)(F)F)c2)c2ccccc21 (stereo not given),Potency,[1],inactive
CCOC(CN1CCN(CC(C)C(=O)c2ccccc2)CC1)c1ccccc1 (stereo not given),Potency,[1],inactive
CCOc1nc2cccc(C(=O)O)c2n1Cc1ccc(-c2ccccc2-c2nn[nH]n2)cc1,Potency,[1],inactive
COc1ccc2c(c1)C(=O)N(CCc1ccc(S(=O)(=O)NC(=O)NC3CCCCC3)cc1)C(=O)C2(C)C,Potency,[1],inactive
O=C(O)[C@@H]1CSCN1,Potency,[1],inactive
CC(O)COc1ccccc1 (stereo not given),Potency,[1],inactive
CN1CCCCC1CCN1c2ccccc2Sc2ccc(S(C)=O)cc21 (stereo not given),Potency,[1],inactive
CC(C)(C)C(=O)C(Oc1ccc(Cl)cc1)n1ccnc1 (stereo not given),Potency,[1],inactive
CCCCN(CCCC)CC(O)c1cc(Cl)cc2c1-c1ccc(Cl)cc1/C2=C/c1ccc(Cl)cc1 (stereo not given),Potency,[1],inactive
CCC(=O)Nc1ccc(O)cc1,Potency,[1],inactive
CCCCN(CCCC)CCCOC(=O)c1ccc(N)cc1,Potency,[1],inactive
C[C@@H]1CN(c2c(F)c(F)c3c(=O)c(C(=O)O)cn(C4CC4)c3c2F)C[C@H](C)N1,Potency,[1],inactive
O=C(O)CN1C(=O)c2cccc3cccc(c23)C1=O,Potency,[1],inactive
CCN(CC)CCSC(=O)C(c1ccccc1)c1ccccc1,Potency,[1],inactive
CC(=O)c1ccc2c(c1)N(CCCN(C)C)c1ccccc1S2,Potency,[1],inactive
O=C(O)c1ccccc1O,Potency,[1],inactive
NCC(=O)CCC(=O)O,Potency,[1],inactive
O=C(Oc1ccccc1C(=O)O)c1ccccc1O,Potency,[1],inactive
Nc1ccc(S(=O)(=O)Nc2ccccc2)cc1,Potency,[1],inactive
Nc1ccc(S(=O)(=O)Nc2ccc(Cl)nn2)cc1,Potency,[1],inactive
O=S(=O)(O)c1cc(I)c(O)c2ncccc12,Potency,[1],31.6 µM (active)
Cc1ncc(COP(=O)(O)O)c(C=O)c1O,Potency,[1],inactive
NCCNCCNCCN,Potency,[1],inactive
O=c1cc[nH]c(=S)[nH]1,Potency,[1],inactive
COc1ccc(S(=O)(=O)Nc2nnc(CC(C)C)s2)cc1,Potency,[1],inactive
COc1cc2[nH]c(=O)[nH]c(=O)c2cc1OC,Potency,[1],inactive
O=c1[nH]c(=O)c2[nH]c(=O)[nH]c2[nH]1,Potency,[1],inactive
O=C(O)c1ccccn1,Potency,[1],inactive
CCn1cc(C(=O)O)c(=O)c2cnc(N3CCNCC3)nc21,Potency,[1],inactive
Oc1cn2c(n1)Nc1ccc(Cl)c(Cl)c1C2,Potency,[1],inactive
NC(CSCC(=O)O)C(=O)O (stereo not given),Potency,[1],inactive
CCCCCCCCCCCCOS(=O)(=O)O,Potency,[1],inactive
NS(=O)(=O)c1cc2c(cc1Cl)NC(CSCc1ccccc1)=NS2(=O)=O,Potency,[1],inactive
Oc1cccc(O)c1,Potency,[1],inactive
